Where “and” joins values, the source holds several entries; their conditions need not be identical. Identical values can stand only once. Counter-ions that a name gives are not always drawn. ± gives the standard deviation of the averaged measurements.

The results in this text go back to the supplement of paper PMC7393113.

This assay has as its system iBMDM (immortalised mouse bone-marrow-derived macrophages), LPS-stimulated. Briefly: mitochondrial superoxide (MitoSOX fluorescence) fold increase over unstimulated control; higher = more LPS-induced mitochondrial ROS (less inhibition). To be noted: inhibitor concentration: 500 nM; LPS: 100 ng/ml; time after LPS: 4 h. Summed up:
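Mitochondrial superoxide was expressed as fold induction over untreated macrophages. Immortalised mouse bone-marrow-derived macrophages were pretreated with kinase inhibitors (500 nM) for 30 min, loaded with 1 μM MitoSox for 10 min and stimulated with LPS (100 ng/ml). MitoSox fluorescence (excitation 510 nm, emission 580 nm) was read hourly over 4 h, and the three replicates were averaged.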
`CCCS(=O)(=O)Nc1ccc(F)c(C(=O)c2c[nH]c3ncc(-c4ccc(Cl)cc4)cc23)c1F` [Vemurafenib (PLX4032, RG7204)] yielded a mitochondrial superoxide of 1.17 ± 0.029.
In the case of `C[C@@H]1CN(CC(=O)Nc2ccc3c(c2)Cc2cccc(-c4cc(=O)cc(N5CCOCC5)o4)c2S3)C[C@H](C)O1` it was 1.44 ± 0.015.
As to `O=C1c2ccc(Nc3ccc(F)cc3F)cc2CCc2ccc(OC[C@H](O)CO)cc21` [Skepinone-L], the mitochondrial superoxide is 1.62 ± 0.049.
`Cc1[nH]c(/C=C2\C(=O)Nc3ccc(S(=O)(=O)N(C)c4cccc(Cl)c4)cc32)c(C)c1C(=O)N1CCN(C)CC1` registered a mitochondrial superoxide of 1.67 ± 0.27.
In the case of `C=CC(=O)Nc1cccc(Nc2nc(Nc3ccc(OCCOC)cc3)ncc2F)c1` it was 1.29 ± 0.019.
For `O=C1NC(=O)C(c2ccccc2[N+](=O)[O-])=C1Nc1ccc(O)c(Cl)c1`, the mitochondrial superoxide was determined as 1.63 ± 0.063.
As for `N#CC(=Cc1ccc(O)c(O)c1)C(=O)NCc1ccccc1` [AG-490 (Tyrphostin B42)], the mitochondrial superoxide came to 1.44 ± 0.097.
As to `O=C(O)c1ccc(Nc2ncc3c(n2)-c2ccc(Cl)cc2C(c2c(F)cccc2F)=NC3)cc1`, the mitochondrial superoxide came to 1.46 ± 0.052.
For `Nc1nc(NCCNc2ncc(-n3ccnc3)c(-c3ccc(Cl)cc3Cl)n2)ccc1[N+](=O)[O-]` the value was 1.31 ± 0.056.
For `CC[C@@H]1C(=O)N(C)c2cnc(Nc3ccc(C(=O)N[C@H]4CC[C@H](N5CCN(CC6CC6)CC5)CC4)cc3OC)nc2N1C(C)C` [Volasertib (BI 6727)] the value was 1.37 ± 0.043; for `Cc1cc(C(=O)NOCCO)c(Nc2ccc(I)cc2F)n(C)c1=O`, 1.39 ± 0.073; for `N#Cc1c(Oc2ccc(F)c(NC(=O)Cc3cccc(C(F)(F)F)c3)c2)ccc2nc(NC(=O)C3CC3)sc12`, 1.66 ± 0.076.
On to `O=C(/C=C/c1ccc(O)c(O)c1)c1ccc(O)cc1O` [Butein], for which the mitochondrial superoxide was found to be 1.85 ± 0.019.
For `CO[C@@H](C(=O)N1Cc2[nH]nc(NC(=O)c3ccc(N4CCN(C)CC4)cc3)c2C1)c1ccccc1` the value was 1.48 ± 0.038.
In the case of `CNC(=O)c1cccc(-c2ccc3c(N4CCOC[C@@H]4C)nc(N4CCOC[C@@H]4C)nc3n2)c1` it was 1.66 ± 0.1; in that of `COc1ccc(-c2ccc3ncc4c(c3c2)n(-c2ccc(N3CCNCC3)c(C(F)(F)F)c2)c(=O)n4C)cn1`, 1.49 ± 0.077; in that of `CS(=O)(=O)N1CCN(Cc2cc3nc(-c4cccc5[nH]ncc45)nc(N4CCOCC4)c3s2)CC1`, 1.6 ± 0.041.
The molecule `COC(=O)Nc1ccc(-c2nc(N3CCOCC3)c3cnn(C4CCN(C(=O)OC)CC4)c3n2)cc1` displayed a mitochondrial superoxide of 1.14 ± 0.024.
In the case of `Cc1nc(Nc2ncc(C(=O)Nc3c(C)cccc3Cl)s2)cc(N2CCN(CCO)CC2)n1` [Dasatinib] it was 1.85 ± 0.068; in that of `O=C(Nc1ccc(OC(F)(F)F)cc1)c1sccc1NCc1ccnc2ccccc12`, 1.25 ± 0.031.
For `CS(=O)(=O)CCNCc1ccc(-c2ccc3ncnc(Nc4ccc(OCc5cccc(F)c5)c(Cl)c4)c3c2)o1` the value was 1.89 ± 0.18; for `CC(C)N(CCC(=O)c1ccc2ccccc2c1)Cc1ccccc1`, 1.69 ± 0.02.
As for `CCn1c(-c2nonc2N)nc2c(C#CC(C)(C)O)ncc(OC[C@H]3CCCNC3)c21`, the mitochondrial superoxide came out at 1.49 ± 0.019.
Turning to `Cc1csc(-c2nnc(Nc3ccc(Oc4ncccc4-c4ccnc(N)n4)cc3)c3ccccc23)c1`, the mitochondrial superoxide came out at 1.67 ± 0.046.
Molecule `FC(F)(F)c1ccc(/C=C/c2nc(COc3ccc(CCCCn4ccnn4)cc3)co2)cc1` [Mubritinib (TAK 165)] came in with a mitochondrial superoxide of 1.296 ± 0.0099.
For `C[C@H](NC(=O)/C(C#N)=C/c1cccc(Br)n1)c1ccccc1` the value was 1.5 ± 0.04; for `COc1ccc(Cl)cc1NC(=O)Nc1cc(C)nc2ccccc12`, 1.652 ± 0.011; for `CN1CCN(C2CCN(C(=O)Nc3cc(Oc4ccc(NC(=O)C5(C(=O)Nc6ccc(F)cc6)CC5)c(F)c4)ccn3)CC2)CC1` [Golvatinib (E7050)], 1.09 ± 0.071.
Consider `Cn1cc(-c2ccc3ncc(Cc4ccc5ncccc5c4)n3n2)cn1`, for which the mitochondrial superoxide is 1.61 ± 0.14.
For `CNC(=O)c1cc(Oc2ccc(NC(=O)Nc3ccc(Cl)c(C(F)(F)F)c3)cc2)ccn1` [Sorafenib Tosylate] the value was 1.73 ± 0.077; for `NC(=O)Nc1cc(-c2cccc(F)c2)sc1C(=O)N[C@H]1CCCNC1`, 1.25 ± 0.1; for `Cc1cc(Nc2ncnc3ccc(-c4ccc(CNCCS(C)(=O)=O)o4)cc23)ccc1Oc1ccn2ncnc2c1` [HER2-Inhibitor-1], 1.57 ± 0.063.
As for `O=S(=O)(NCCNCC=Cc1ccc(Br)cc1)c1cccc2cnccc12`, the mitochondrial superoxide was 1.28 ± 0.07.
For `COc1ccc2c(c1)c(C1=C(c3c[nH]c4ccccc34)C(=O)NC1=O)cn2CCCN(C)C`, the mitochondrial superoxide amounted to 1.36 ± 0.042.
For `O=C1NC(=O)C(=Cc2ccc(-c3ccc(F)cc3)o2)S1` (stereo in doubt) the value was 1.65 ± 0.081.
Regarding `N#CC[C@H](C1CCCC1)n1cc(-c2ncnc3[nH]ccc23)cn1`, the mitochondrial superoxide was 1.35 and 1.29.
In the case of `Oc1cccc(-c2nc(N3CCOCC3)c3oc4ncccc4c3n2)c1` it was 1.685 ± 0.012.
